# Laboratory results published in article PMC7862700, “An all-to-all approach to the identification of sequence-specific readers for epigenetic DNA modifications on cytosine”.
# How the values were obtained:
# Assay in all cases: DAPPL (digital affinity profiling via proximity ligation, sequencing); 10 mM Tris-HCl pH 7.5, 50 mM NaCl, 1 mM DTT, 4% glycerol, room temperature, 30 min; GST-TFs on glutathione beads, 16-mer random dsDNA library, 0.1% formaldehyde crosslink after washing; high values mean tight binding
# Conditions in all cases: protein: recombinant; tags: N-terminal GST; dsDNA, one strand shown
# [1] = target: T1, FLI1 (Homo sapiens, UniProt Q01543 1-452)
# T1 sequence: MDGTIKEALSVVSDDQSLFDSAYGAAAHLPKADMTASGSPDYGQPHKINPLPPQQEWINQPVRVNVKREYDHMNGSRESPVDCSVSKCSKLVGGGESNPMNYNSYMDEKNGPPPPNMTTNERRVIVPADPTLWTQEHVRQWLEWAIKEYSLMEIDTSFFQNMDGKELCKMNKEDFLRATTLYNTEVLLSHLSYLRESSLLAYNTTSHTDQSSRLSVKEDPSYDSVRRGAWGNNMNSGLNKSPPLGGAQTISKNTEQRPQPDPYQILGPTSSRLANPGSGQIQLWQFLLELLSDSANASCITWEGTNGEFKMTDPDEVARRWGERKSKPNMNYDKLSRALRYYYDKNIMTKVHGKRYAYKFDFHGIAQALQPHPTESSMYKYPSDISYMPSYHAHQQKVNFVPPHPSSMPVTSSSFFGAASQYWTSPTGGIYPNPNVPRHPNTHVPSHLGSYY
# Outline: (§1)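 After expression in yeast as GST fusions, human transcription factors were bound to glutathione beads, DNA-barcoded and mixed with a tag-only sample. The pools were incubated with 200 nmole of a 16-mer random double-stranded DNA library in Tris/NaCl/DTT/glycerol buffer (30 min, room temperature), washed and crosslinked with 0.1% formaldehyde. Proximity ligation with BsaI/T4 ligase ran for 1 h at 37 °C, before PCR amplification and sequencing on an Illumina NextSeq500. Binding signal is a hexamer's read frequency for a factor divided by its frequency for the tag-only sample.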
# [2] = target: T2, ELK1 (Homo sapiens, UniProt P19419 1-428)
# T2 sequence: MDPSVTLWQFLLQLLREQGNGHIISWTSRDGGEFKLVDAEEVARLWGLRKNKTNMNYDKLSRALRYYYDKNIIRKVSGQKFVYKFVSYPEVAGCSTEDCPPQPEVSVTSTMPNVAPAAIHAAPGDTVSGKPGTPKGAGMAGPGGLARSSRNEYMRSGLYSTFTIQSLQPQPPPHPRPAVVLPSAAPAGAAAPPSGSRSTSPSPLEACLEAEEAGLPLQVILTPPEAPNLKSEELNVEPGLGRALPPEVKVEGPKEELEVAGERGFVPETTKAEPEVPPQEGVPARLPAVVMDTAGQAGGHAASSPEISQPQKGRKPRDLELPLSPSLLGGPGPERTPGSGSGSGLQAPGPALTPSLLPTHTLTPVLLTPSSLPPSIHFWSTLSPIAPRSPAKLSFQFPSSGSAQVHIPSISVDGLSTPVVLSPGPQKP
# Outline: as §1
# [3] = target: T3, GABPA (Homo sapiens, UniProt Q06546 1-454)
# T3 sequence: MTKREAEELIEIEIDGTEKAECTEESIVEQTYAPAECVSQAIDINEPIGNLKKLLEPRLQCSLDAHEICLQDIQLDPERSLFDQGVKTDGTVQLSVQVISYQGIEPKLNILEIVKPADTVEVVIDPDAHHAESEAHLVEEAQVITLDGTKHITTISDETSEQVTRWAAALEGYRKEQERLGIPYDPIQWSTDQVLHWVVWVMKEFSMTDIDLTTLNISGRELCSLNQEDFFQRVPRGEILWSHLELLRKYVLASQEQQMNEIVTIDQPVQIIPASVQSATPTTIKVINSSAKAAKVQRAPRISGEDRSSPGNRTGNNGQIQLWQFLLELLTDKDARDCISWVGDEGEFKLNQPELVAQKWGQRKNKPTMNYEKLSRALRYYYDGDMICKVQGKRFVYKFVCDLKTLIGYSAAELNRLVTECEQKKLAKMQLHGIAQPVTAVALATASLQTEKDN
# Outline: as §1
# [4] = target: T4, ERG (Homo sapiens, UniProt P11308 1-479)
# T4 sequence: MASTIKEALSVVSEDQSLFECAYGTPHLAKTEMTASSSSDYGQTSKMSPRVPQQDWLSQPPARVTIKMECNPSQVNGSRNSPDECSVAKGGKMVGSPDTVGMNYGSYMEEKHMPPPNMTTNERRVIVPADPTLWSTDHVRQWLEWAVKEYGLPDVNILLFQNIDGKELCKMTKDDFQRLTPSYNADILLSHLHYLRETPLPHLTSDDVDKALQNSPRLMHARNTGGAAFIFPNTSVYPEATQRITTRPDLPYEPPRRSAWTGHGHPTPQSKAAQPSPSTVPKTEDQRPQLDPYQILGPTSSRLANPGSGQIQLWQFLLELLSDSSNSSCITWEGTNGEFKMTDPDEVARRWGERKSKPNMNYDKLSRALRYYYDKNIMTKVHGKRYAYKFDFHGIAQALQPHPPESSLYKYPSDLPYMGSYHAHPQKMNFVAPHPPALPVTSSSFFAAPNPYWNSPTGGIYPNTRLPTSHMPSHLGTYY
# Outline: as §1
# [5] = target: ELF1 (Homo sapiens, UniProt P32519 1-619)
# Sequence of ELF1 (P32519 whole entry): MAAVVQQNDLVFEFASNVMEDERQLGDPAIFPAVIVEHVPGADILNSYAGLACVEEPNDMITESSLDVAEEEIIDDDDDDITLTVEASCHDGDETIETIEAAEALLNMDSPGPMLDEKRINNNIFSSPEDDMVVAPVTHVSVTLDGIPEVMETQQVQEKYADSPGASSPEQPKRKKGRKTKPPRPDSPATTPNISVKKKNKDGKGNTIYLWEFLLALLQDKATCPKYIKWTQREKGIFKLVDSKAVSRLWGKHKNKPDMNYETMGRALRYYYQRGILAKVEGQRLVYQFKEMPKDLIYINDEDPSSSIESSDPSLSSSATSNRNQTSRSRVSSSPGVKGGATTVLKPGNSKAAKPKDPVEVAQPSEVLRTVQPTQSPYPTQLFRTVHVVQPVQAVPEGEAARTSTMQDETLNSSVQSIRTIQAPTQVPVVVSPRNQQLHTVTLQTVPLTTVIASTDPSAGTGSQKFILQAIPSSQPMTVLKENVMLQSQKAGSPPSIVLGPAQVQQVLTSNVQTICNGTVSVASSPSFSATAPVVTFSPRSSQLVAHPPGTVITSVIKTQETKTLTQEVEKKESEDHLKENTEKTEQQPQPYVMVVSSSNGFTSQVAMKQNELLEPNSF
# Outline: as §1
# [6] = target: T5, EHF (Homo sapiens, UniProt Q9NZC4 1-300)
# T5 sequence: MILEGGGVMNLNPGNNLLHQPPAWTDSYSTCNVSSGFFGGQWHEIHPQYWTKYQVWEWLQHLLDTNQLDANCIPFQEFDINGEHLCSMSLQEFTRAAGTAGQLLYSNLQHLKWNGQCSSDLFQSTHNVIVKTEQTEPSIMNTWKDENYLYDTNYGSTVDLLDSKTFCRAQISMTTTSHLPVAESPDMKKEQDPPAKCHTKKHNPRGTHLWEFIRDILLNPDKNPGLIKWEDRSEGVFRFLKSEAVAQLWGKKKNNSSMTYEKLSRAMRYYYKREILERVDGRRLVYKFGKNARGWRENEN
# Outline: as §1
# [7] = target: SPI1 (Homo sapiens, UniProt P17947 1-270)
# Outline: as §1
# [8] = target: SPIB (Homo sapiens, UniProt Q01892 1-262)
# Sequence of SPIB (Q01892 whole entry): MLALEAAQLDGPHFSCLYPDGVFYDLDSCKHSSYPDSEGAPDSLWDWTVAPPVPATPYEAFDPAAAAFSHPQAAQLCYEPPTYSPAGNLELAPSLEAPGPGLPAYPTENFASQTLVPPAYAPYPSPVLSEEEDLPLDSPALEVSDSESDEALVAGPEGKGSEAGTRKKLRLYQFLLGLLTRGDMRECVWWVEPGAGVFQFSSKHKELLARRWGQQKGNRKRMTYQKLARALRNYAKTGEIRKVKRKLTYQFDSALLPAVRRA
# Outline: as §1
# [9] = target: T6, ELK3 (Homo sapiens, UniProt P41970 1-407)
# T6 sequence: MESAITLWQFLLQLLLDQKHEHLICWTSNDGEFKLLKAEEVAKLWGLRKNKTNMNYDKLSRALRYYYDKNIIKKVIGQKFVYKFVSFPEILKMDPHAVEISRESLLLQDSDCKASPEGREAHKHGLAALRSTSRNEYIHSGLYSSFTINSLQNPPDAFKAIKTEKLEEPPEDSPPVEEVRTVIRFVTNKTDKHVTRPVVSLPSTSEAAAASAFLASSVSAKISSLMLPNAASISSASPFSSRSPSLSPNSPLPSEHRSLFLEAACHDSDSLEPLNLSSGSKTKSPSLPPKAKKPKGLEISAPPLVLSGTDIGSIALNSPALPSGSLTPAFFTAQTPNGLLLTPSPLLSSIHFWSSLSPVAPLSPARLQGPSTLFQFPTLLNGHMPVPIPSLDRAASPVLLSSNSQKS
# Outline: as §1
# [10] = target: T7, FEV (Homo sapiens, UniProt Q99581 1-238)
# T7 sequence: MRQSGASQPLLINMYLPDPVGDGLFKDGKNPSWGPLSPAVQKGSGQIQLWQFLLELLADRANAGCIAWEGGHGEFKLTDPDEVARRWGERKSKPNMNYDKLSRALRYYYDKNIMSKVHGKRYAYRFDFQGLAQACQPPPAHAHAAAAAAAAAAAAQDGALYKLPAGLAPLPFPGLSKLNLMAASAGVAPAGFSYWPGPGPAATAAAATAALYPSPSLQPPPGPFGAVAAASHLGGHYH
# Outline: as §1
# [11] = target: ETV5 (Homo sapiens, UniProt P41161 1-510)
# Sequence of ETV5 (P41161 whole entry): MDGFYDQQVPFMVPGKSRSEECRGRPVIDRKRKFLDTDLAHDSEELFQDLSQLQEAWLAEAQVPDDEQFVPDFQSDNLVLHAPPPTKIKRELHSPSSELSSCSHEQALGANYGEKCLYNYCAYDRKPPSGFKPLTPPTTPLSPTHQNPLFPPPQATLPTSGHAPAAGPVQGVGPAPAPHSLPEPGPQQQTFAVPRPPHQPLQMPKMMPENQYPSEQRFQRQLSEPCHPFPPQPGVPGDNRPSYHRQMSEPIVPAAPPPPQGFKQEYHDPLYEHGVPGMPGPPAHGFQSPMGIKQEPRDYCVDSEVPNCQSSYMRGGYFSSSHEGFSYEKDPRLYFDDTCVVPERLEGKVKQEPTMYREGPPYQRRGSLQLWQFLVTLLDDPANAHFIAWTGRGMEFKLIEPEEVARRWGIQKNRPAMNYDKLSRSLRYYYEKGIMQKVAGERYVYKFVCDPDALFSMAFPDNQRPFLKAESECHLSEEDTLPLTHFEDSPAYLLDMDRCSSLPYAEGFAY
# Outline: as §1
# [12] = target: T8, SPIC (Homo sapiens, UniProt Q8N5J4 1-248)
# T8 sequence: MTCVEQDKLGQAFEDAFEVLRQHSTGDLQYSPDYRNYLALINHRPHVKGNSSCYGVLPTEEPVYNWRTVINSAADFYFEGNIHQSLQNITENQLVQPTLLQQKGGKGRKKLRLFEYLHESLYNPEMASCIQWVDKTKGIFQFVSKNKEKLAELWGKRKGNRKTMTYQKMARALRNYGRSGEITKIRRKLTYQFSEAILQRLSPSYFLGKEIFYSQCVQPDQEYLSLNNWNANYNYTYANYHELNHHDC
# Outline: as §1
# [13] = target: ELF4 (Homo sapiens, UniProt Q99607 1-663)
# Sequence of ELF4 (Q99607 whole entry): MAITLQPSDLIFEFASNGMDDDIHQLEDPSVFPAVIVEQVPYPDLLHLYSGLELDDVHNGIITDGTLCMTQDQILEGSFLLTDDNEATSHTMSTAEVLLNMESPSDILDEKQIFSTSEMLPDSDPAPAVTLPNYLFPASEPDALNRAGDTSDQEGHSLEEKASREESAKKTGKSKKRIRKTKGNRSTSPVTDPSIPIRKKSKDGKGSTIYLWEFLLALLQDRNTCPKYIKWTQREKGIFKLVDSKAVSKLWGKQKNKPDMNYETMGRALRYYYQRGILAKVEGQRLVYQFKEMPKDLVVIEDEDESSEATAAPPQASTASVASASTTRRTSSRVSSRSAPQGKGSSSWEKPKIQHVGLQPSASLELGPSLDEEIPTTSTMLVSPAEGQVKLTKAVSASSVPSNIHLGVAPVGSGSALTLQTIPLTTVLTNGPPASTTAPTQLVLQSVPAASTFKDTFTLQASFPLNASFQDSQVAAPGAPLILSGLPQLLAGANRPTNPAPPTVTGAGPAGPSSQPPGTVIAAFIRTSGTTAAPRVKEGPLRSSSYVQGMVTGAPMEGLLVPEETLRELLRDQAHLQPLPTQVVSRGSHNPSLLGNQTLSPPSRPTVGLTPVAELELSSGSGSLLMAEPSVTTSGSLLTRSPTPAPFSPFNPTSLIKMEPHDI
# Outline: as §1
# [14] = target: T9, ELK4 (Homo sapiens, UniProt P28324-2 1-405)
# T9 sequence: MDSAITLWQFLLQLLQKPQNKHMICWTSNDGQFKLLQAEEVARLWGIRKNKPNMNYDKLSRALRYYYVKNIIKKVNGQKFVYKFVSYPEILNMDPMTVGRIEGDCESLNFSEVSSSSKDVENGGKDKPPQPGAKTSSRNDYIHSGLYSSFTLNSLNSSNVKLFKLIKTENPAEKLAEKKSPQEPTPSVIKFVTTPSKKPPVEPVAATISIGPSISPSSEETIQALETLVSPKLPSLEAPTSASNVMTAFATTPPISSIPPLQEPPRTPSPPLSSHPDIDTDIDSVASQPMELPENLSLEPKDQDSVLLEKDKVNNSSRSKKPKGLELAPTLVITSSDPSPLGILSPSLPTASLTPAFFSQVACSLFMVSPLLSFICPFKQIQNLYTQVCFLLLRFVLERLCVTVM
# Outline: as §1
# [15] = target: T10, ETV2 (Homo sapiens, UniProt O00321 1-342)
# T10 sequence: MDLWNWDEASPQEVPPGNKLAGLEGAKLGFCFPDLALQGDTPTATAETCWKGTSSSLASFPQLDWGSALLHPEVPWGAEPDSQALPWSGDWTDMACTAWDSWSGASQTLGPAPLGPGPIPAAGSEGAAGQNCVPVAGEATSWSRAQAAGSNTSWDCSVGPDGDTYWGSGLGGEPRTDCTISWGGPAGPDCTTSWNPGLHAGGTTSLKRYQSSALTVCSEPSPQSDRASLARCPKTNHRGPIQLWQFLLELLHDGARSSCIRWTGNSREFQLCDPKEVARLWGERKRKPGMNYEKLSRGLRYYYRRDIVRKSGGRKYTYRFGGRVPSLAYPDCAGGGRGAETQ
# Outline: as §1
# [16] = target: T11, ELF3 (Homo sapiens, UniProt P78545 1-371)
# T11 sequence: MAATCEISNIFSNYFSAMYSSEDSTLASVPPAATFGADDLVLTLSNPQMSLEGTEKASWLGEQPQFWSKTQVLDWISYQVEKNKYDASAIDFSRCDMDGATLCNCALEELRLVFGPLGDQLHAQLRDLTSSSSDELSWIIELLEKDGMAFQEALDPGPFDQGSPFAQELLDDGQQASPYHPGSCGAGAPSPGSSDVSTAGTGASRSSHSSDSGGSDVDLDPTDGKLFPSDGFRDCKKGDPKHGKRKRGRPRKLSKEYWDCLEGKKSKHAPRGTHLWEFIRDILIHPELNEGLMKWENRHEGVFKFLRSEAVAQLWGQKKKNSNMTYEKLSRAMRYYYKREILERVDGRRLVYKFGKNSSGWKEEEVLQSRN
# Outline: as §1
# [17] = target: ETV1 (Homo sapiens, UniProt P50549 1-477)
# Sequence of ETV1 (P50549 whole entry): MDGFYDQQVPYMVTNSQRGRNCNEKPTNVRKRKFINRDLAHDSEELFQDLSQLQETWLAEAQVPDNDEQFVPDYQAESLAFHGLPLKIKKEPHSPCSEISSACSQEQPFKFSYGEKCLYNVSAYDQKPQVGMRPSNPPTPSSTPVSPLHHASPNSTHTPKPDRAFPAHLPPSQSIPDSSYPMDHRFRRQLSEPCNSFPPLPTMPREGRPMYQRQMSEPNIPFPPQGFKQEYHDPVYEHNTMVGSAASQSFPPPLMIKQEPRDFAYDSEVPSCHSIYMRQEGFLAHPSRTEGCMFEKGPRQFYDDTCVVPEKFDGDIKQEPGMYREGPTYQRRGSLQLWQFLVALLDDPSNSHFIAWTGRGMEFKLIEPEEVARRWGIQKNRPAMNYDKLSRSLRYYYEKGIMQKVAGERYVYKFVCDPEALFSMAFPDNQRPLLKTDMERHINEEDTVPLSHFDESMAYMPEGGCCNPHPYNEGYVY
# Outline: as §1
sequence,measurement,setting,value
GCGACC,binding signal,[1],"1.09 fold enrichment (6-mer frequency, TF over GST control)"
same,binding signal,[2],"1.11 fold enrichment (6-mer frequency, TF over GST control)"
same,binding signal,[3],"1.09 fold enrichment (6-mer frequency, TF over GST control)"
same,binding signal,[4],"1.17 fold enrichment (6-mer frequency, TF over GST control)"
same,binding signal,[5],"1.15 fold enrichment (6-mer frequency, TF over GST control)"
same,binding signal,[6],"1.2 fold enrichment (6-mer frequency, TF over GST control)"
same,binding signal,[7],"1.07 fold enrichment (6-mer frequency, TF over GST control)"
same,binding signal,[8],"1.08 fold enrichment (6-mer frequency, TF over GST control)"
same,binding signal,[9],"1.02 fold enrichment (6-mer frequency, TF over GST control)"
same,binding signal,[10],"1.19 fold enrichment (6-mer frequency, TF over GST control)"
same,binding signal,[11],"1.09 fold enrichment (6-mer frequency, TF over GST control)"
same,binding signal,[12],"1.2 fold enrichment (6-mer frequency, TF over GST control)"
same,binding signal,[13],"1.25 fold enrichment (6-mer frequency, TF over GST control)"
same,binding signal,[14],"1.03 fold enrichment (6-mer frequency, TF over GST control)"
same,binding signal,[15],"1.26 fold enrichment (6-mer frequency, TF over GST control)"
same,binding signal,[16],"1.08 fold enrichment (6-mer frequency, TF over GST control)"
same,binding signal,[17],"1.06 fold enrichment (6-mer frequency, TF over GST control)"
